Experiment [1] can be described thus: NCI Yeast Anticancer Drug Screen. Data for the rad50 strain (AID 155).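 Note: 0% = growth of vehicle-only cultures of the same strain.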 Conditions: S. cerevisiae rad50 strain growth inhibition; at 50.0 µM; hits give high values. In a few lines: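 Inhibition values express reduced yeast growth in compound-treated cultures relative to vehicle-treated controls.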
Experiment [2] in a line: NCI Yeast Anticancer Drug Screen. Data for the mec2-1 strain (AID 157). As to conditions: S. cerevisiae mec2-1 strain, at 50.0 µM, hits give high values. In a few lines: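 Test agents were screened against the mec2-1 yeast strain, with defined DNA repair or cell cycle alteration. Growth was scored as inhibition against vehicle-only controls.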
The nature of experiment [3]: NCI Yeast Anticancer Drug Screen. Data for the sgs1 mgt1 strain (AID 161).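 Note: 0% = growth of cultures given vehicle only.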 As to conditions: S. cerevisiae sgs1 mgt1 strain, at 50.0 µM, hits give high values. Put shortly:
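Read-out: growth inhibition vs vehicle controls. Cells: mutant yeast strain deficient in DNA damage repair.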

A short description of experiment [4]: NCI Yeast Anticancer Drug Screen. Data for the cln2 rad14 strain (AID 165).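 Note: 0% = growth equal to vehicle treated cultures.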 Conditions: S. cerevisiae cln2 rad14 strain, at 50.0 µM, hits give high values. In a few lines:
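Growth of compound-exposed yeast (cln2 rad14 genotype) measured and expressed as inhibition relative to vehicle.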

Experiment [5] in a line: NCI Yeast Anticancer Drug Screen. Data for the bub3 strain (AID 167). Conditions: S. cerevisiae bub3 mutant strain, at 50.0 µM, hits give high values. In a few lines:
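Steps: expose the mutant yeast strain to compound; grow alongside vehicle-treated cultures; measure growth; express inhibition against the vehicle cultures.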

Experiment [6] can be described thus: NCI Yeast Anticancer Drug Screen. Data for the mlh1 rad18 strain (AID 175). As to conditions: S. cerevisiae mlh1 rad18 strain growth inhibition; at 50.0 µM; hits give high values. In a few lines: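 In this whole-cell yeast screen, a strain with altered DNA damage repair is challenged with compound, and its growth is measured against matched vehicle-treated controls.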

Compounds without any hit were thinned out: in the full panel of roughly 79,000, 15% have a hit. Unmarked numbers belong to inactive results. Active and inactive are the calls of the source. Cut-off read from the data, not from the text of the source: active = growth inhibition above about 70%; inactive = the rest.

For the molecule `[N-]=[N+]=NC12CC3CC(CC(C3)C1)C2`, the growth inhibition is -9.7% in experiment [1]; -6% in experiment [2]; -7.45% in experiment [3]; -9.35% in experiment [4]; -25.6% in experiment [5]; -20.2% in experiment [6].
For `O=C(c1ccccc1)N1CC(Cl)CN(C(=O)c2ccccc2)CC(Cl)C1` (stereo not given), the growth inhibition in experiment [1] was 21.4%; in experiment [2], 26%; in experiment [3], 37.8%; in experiment [4] it was 14.8%; in experiment [5], 16.3%; in experiment [6], 25.6%.
On to `CCOC(=O)C1C(c2ccco2)C2(C#N)C(=N)OC1(C)C2(C#N)C#N` (stereo not given), for which the growth inhibition in experiment [1] was 3.45%; in experiment [2], 12.3%; in experiment [3], -39.5%; in experiment [4], -0.9%; in experiment [5], -36.8%; in experiment [6], -52%.
`BrP(Br)(c1ccccc1)(c1ccccc1)c1ccccc1`: the growth inhibition in experiment [1] was -1.6%; in experiment [2], -28.8%; in experiment [3], 17.1%; in experiment [4] it was 25.4%; in experiment [5] it was 10.7%; in experiment [6], -0.1%.
`COC(c1ccccc1)(c1ccccc1)C1C(c2ccccc2)N1C1CCCCC1` (stereo not given): the growth inhibition in experiment [1] is 46.1%; in experiment [2], -5.3%; in experiment [3], 43.5%; in experiment [4], -1.3%; in experiment [5], -5.1%; in experiment [6], 22.8%.
Turning to `Cc1c2ccccc2c(C)c2c1cc[n+]1ccccc21`, the growth inhibition in experiment [1] was 14.1%; in experiment [2], -1.35%; in experiment [3] it was 15.2%; in experiment [4], 0.05%; in experiment [5], 1.05%; in experiment [6], 1.8%.
Regarding `CCOC12CC3C4=CCOC5CC(=O)N6c7ccccc7C1(CCN2C4)C6C53` (stereo not given), the growth inhibition in experiment [1] was 15.8%; in experiment [2], -39.2%; in experiment [3] it was -9.45%; in experiment [4], 18.9%; in experiment [5] it was 9.05%; in experiment [6], -1.2%.
In the case of `CCN(CC)C(=S)[S][Pb]([CH2]C)([CH2]C)[CH2]C`, the growth inhibition was 3.5% in experiment [1]; 9.25% in experiment [2]; 30.2% in experiment [3]; 16.9% in experiment [4]; -1.35% in experiment [5]; 10.2% in experiment [6].
As to `[C-]#[O+].[C-]#[O+].[C-]#[O+].[C-]#[O+].[Cr].c1ccc([PH+](CC[PH+](c2ccccc2)c2ccccc2)c2ccccc2)cc1`, the growth inhibition was 11.7% in experiment [1]; 4.85% in experiment [2]; -0.9% in experiment [3]; 15.2% in experiment [4]; 0.35% in experiment [5]; 20.4% in experiment [6].
On to `C[N+](C)=C(Cl)Cl`, for which the growth inhibition was 1.75% in experiment [1]; -30.1% in experiment [2]; -8.1% in experiment [3]; 4.15% in experiment [4]; -7.85% in experiment [5]; -12.9% in experiment [6].
For the molecule `C/C(=N\NS(=O)(=O)c1ccc(C)cc1)C(CN(C)C)C(c1ccccc1)c1c(O)c2ccccc2oc1=O` (stereo not given), the growth inhibition was 59.9% in experiment [1]; 42.2% in experiment [2]; 65.2% in experiment [3]; 52.9% in experiment [4]; 54.7% in experiment [5]; 51.9% in experiment [6].
Consider `COC12CC3C4=CCOC5CC(=O)N6c7ccccc7C1(CCN2C4)C6C53` (stereo not given), for which the growth inhibition in experiment [1] was 5.3%; in experiment [2] it was -23.8%; in experiment [3], 13.3%; in experiment [4] it was 16.9%; in experiment [5], 15.2%; in experiment [6], 15.4%.
In the case of `CN(C)P(=O)(N(C)C)N(C)C.[CH3][Sn]([CH3])([Cl])[Cl]`, the growth inhibition is 5.75% in experiment [1]; -1.2% in experiment [2]; 52.4% in experiment [3]; 49.9% in experiment [4]; 63.8% in experiment [5]; 82.2% (active) in experiment [6].
As for `C[C@]12CC[C@H](OC(=O)Cc3ccc(N(CCCl)CCCl)cc3)CC1CC[C@@H]1C2CC[C@]2(C)NC(=O)CCC12` (stereo not given in full), the growth inhibition is 0.1% in experiment [1]; -5.65% in experiment [2]; 15.9% in experiment [3]; 15.2% in experiment [4]; 3.65% in experiment [5]; 18.1% in experiment [6].
On to `Oc1ccc(Nc2ncnc3nc[nH]c23)cc1CN(CCCl)CCCl`, for which the growth inhibition in experiment [1] was -5.85%; in experiment [2] it was -5.8%; in experiment [3], 3.95%; in experiment [4], -45.4%; in experiment [5], -15.5%; in experiment [6], 3.65%.
With `N#CCO`, the growth inhibition in experiment [1] is -3.7%; in experiment [2], 11.3%; in experiment [3], -9.1%; in experiment [4] it was -5.4%; in experiment [5], -3.4%; in experiment [6], -5.65%.
As for `N/C(=N\NC(=O)c1ccc([N+](=O)[O-])cc1)N[N+](=O)[O-]`, the growth inhibition in experiment [1] is -11.1%; in experiment [2], -12.2%; in experiment [3], -3.65%; in experiment [4], 28.8%; in experiment [5], 11.2%; in experiment [6], 1.75%.
Take `NC(=O)c1cc([N+](=O)[O-])c([N+](=O)[O-])cc1N(CCCl)CCCl`: the growth inhibition in experiment [1] was 14.4%; in experiment [2] it was 8.95%; in experiment [3] it was 27.2%; in experiment [4], 0.4%; in experiment [5] it was -3.8%; in experiment [6], 13.3%.
As to `O=NN(CCCl)C(=O)O`, the growth inhibition is 5.55% in experiment [1]; -9.05% in experiment [2]; -5.25% in experiment [3]; -42.8% in experiment [4]; 10.9% in experiment [5]; 11.9% in experiment [6].
Take `O=C(CCl)Oc1ccccc1`: the growth inhibition in experiment [1] was -47.1%; in experiment [2], -33.5%; in experiment [3], -27.1%; in experiment [4], -10.8%; in experiment [5] it was -59.5%; in experiment [6], -28.1%.

For the origin of these results see PubChem BioAssay (NCI).
